The results in this text go back to PubChem BioAssay (NCATS).

Unmarked numbers belong to inactive results. Results filed as inconclusive are left out. Active and inactive are the calls of the source. Unless noted, calls come from the whole dose curve; as a rule, active = well fitted curve in the direction sought with a large enough effect; inconclusive = small, poorly fitted or top-dose-only effect, or another doubt; inactive = no such curve, though single readings can be large; an effect the other way counts as inactive or inconclusive.

Assay [1] has as its target Lysosomal acid glucosylceramidase (Homo sapiens) (UniProt P04062). The experiment in a line: Glucocerebrosidase-p2 (AID 348; in the data active = potency below about 10 µM; note: potency is the fitted concentration of half-maximal effect). The conditions noted are these: purified GBA, blue fluorogenic substrate, 40 min. The procedure, abridged:
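Compounds titrated from 0.6 nM upwards against 0.2 nM enzyme in pH 5.9 citric acid/KH2PO4, taurocholate, tween-20; blue fluorogenic substrate 80 uM, 40 min room temperature, stopped and read Ex 365/Em 440 for AC50.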

A short description of assay [2]: AP1 Signaling Pathway (AID 357; active = well fitted curve in either direction with a large enough effect, not every such curve was filed as active; note: % is set by controls: 0 for no effect and ±100 for the full control effect). The note with it: ME-180 AP-1-bla reporter, EGF-induced, beta-lactamase ratio, 5 h; at 7.69 µM (top of the series) unless noted. The procedure, abridged: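 A ratiometric CCF4 readout (405 nm excitation; 460 and 530 nm emission) quantified AP-1-driven beta-lactamase in ME-180 cells after 5 h with compound and EC50 EGF; AC50 values were derived for activators and inhibitors.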

Assay [3] can be described thus: NFAT Signaling Pathway (AID 444; active = well fitted curve in either direction with a large enough effect, not every such curve was filed as active;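 note: carbachol stimulus at about its EC50 of 1 µM final; % is set by controls: 0 for no effect and ±100 for the full control effect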). The note with it: Jurkat NFAT-bla M1, carbachol, beta-lactamase ratio, 5 h; at 7.69 µM (top of the series) unless noted. The procedure, abridged: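 Read-out: CCF4 FRET ratio (460 nm/530 nm) after 1 h RT dye loading, used for %activity and AC50 from titration series. Cells: Jurkat NFAT-β-lactamase/M1 line, treated with compound plus 1 uM carbachol for 5 h, 37 °C.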

The nature of assay [4]: Stat Signaling Pathway (AID 446; active = well fitted curve in either direction with a large enough effect, not every such curve was filed as active;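 note: ME-180 cervical cancer cells given 40 pM IL-6 alongside compound; SIE-controlled beta-lactamase reporter measured as 460/530 nm FRET emission ratio; % is set by controls: 0 for no effect and ±100 for the full control effect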). The note with it: ME-180 SIE beta-lactamase reporter, IL-6 stimulated, 5 h; at 7.69 µM (top of the series) unless noted. The procedure, abridged: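 Screening format detects activators and inhibitors alike: ME-180 SIE-bla cells stimulated at 40 pM IL-6 for 5 hrs with compound, then dual-emission beta-lactamase read at 405 nm excitation.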

For assay [5], the target named is Glucocorticoid receptor (Homo sapiens) (UniProt P04150). The experiment in a line: GR-GFP Redistribution (AID 450;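 active = compounds whose dose series gives a full or clear partial fitted curve of increased nuclear translocation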; note: potency is the fitted concentration of half-maximal effect). The note with it: U2OS GR-GFP nuclear translocation, laser cytometry, 2 h.
Assay [6] shares this target. The experiment in a line: GR-EFC Redistribution (AID 451; calls by dose curve; note: potency is the fitted concentration of half-maximal effect). The note with it: CHO-K1 GR-EFC translocation, beta-gal luminescence, 2 h. The procedure, abridged: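 Translocation of GR-ED fusion to nuclear EA restores b-gal, read by luminescence after 1 h room-temperature detection. Engineered CHO-K1 biosensor cells, 1,000/well, exposed 2 h at 37 C to titrations up to 46 uM final.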

Assay [7] concerns the target Mitogen-activated protein kinase 10 (Mus musculus) (UniProt Q61831). The experiment in a line: JNK3 AlphaScreen Assay (AID 530; active = well fitted curve in either direction with a large enough effect, not every such curve was filed as active;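 note: kinase came from lysate of stimulated human HepG2 cells; signal reports phosphorylation of biotinylated GST-cJun 1-79 at Ser73 with 10 µM ATP; % is set by controls: 0 for no effect and ±100 for the full control effect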). The conditions noted are these: JNK3 lysate, c-Jun phosphorylation; series mostly up to 57.1 µM. The procedure, abridged: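 Room-temperature AlphaScreen kinase assay; pre-activated HepG2 lysate as JNK3 source, biotin-GST-cJun(1-79) substrate, 10 uM ATP, compound 15 min preincubation.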
On the technique in general: In Alpha technology, singlet oxygen from a donor bead excites a nearby acceptor bead.

For assay [8], the target named is 3',5'-cyclic-AMP phosphodiesterase 4B (Homo sapiens) (UniProt Q07343). The experiment in a line: qHTS Assay for Inhibitors of PDE-IV (AID 607; active = well fitted activation curve with a large enough effect in the main read-out, with a control signal flat, not every such curve was filed as active; note: % of control where 0% means no effect). The note with it: HEK293 ACTOne CNG channel cells, membrane potential fluorescence; series mostly up to 22.9 µM. The procedure, abridged: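 The readout is membrane depolarisation from a cAMP-sensing CNG channel, detected with a potential dye at ex 535/em 590. Cells were HEK293-derived (endogenous PDE-IV) at 1000 cells/well, titrated up to 22.9 uM final.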
(Quantitative high-throughput screening tests each substance at several concentrations.)

In assay [9] the target is Dual specificity protein kinase CLK4 (Homo sapiens) (UniProt Q9HAZ1). The experiment in a line: qHTS Assay for Inhibitors of CDC-like Kinase 4 (Kinase-Glo Assay) (AID 1770). Note: nearly all actives have a fitted effect of over 65% in size. Note: potency is the fitted concentration of half-maximal effect. The conditions noted are these: recombinant Clk4, Kinase-Glo ATP depletion luminescence; series mostly up to 66.7 µM. The procedure, abridged: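 Clk4 25 nM, RS peptide 100 uM, ATP 1 uM, pH 7.5 Tris, 10 mM MgCl2, 2.5 mM DTT; 4.5 h RT; ATP depletion read by Kinase-Glo luminescence.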

For assay [10] the target is unchanged. The experiment in a line: qHTS Assay for Inhibitors of CDC-like Kinase 4 (ADP-Glo Assay) (AID 1771). Note: nearly all actives have a fitted effect of over 70% in size. Note: potency is the fitted concentration of half-maximal effect. The note with it: recombinant CLK4, ADP-Glo luminescence; series mostly up to 80 µM. The procedure, abridged: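 Kinase reaction: Clk4 at 25 nM, RS repeat peptide substrate at 100 uM, ATP at 1 uM, 1 hr, room temperature. Product ADP detected as luciferase signal via ADP-Glo.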

The target in assay [11] is Ubiquitin carboxyl-terminal hydrolase 1 (Homo sapiens) (UniProt O94782). The experiment in a line: Inhibitors of USP1/UAF1: Pilot qHTS (AID 504865).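 Note: rhodamine fluorescence freed from ubiquitin-rhodamine substrate followed over time; top concentration of the series differs between compounds; % is set by controls: 0 for no effect and ±100 for the full control effect; nearly all actives have a fitted effect of over 35% in size.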 The conditions noted are these: purified USP1/UAF1, Ub-rhodamine cleavage fluorescence; series mostly up to 54.9 µM. The procedure, abridged:
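Enzyme-free wells gave the negative control, while test wells held 1nM USP1/UAF1 preincubated with compound for 15 min at room temperature. Ub-Rho at 150nM final started the reaction, and fluorescence at 480/540 nm was recorded kinetically.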

A short description of assay [12]: Primary qHTS for small molecule stabilizers of the endoplasmic reticulum resident proteome: Secreted ER Calcium Modulated Protein (SERCaMP) assay (AID 1508630). Note: % is set by controls: 0 for no effect and ±100 for the full control effect. The conditions noted are these: SH-SY5Y GLuc-SERCaMP (Gaussia luciferase released on ER calcium loss) secretion, thapsigargin, luminescence; series mostly up to 38.4 µM. The procedure, abridged: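 GLuc-SERCaMP-expressing SH-SY5Y cells, pretreated 16 h with compound, are challenged with thapsigargin to empty ER calcium stores; after 4 h, coelenterazine is added directly to the medium and luminescence is imaged.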

For assay [13], the target named is Cytochrome P450 1A2 (Homo sapiens) (UniProt P05177). The experiment in a line: p450-cyp1a2 (AID 410; calls by dose curve; note: potency is the fitted concentration of half-maximal effect). The conditions noted are these: recombinant CYP1A2, luciferin-ME demethylation, luminescence; series mostly up to 57 µM. The procedure, abridged: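 Inhibition was calculated relative to 57 uM furafylline (full inhibition). The reaction used human CYP1A2 at 20nM with Luciferin-ME at its Km, 100uM, driven by an NADPH-regenerating system for 60 min at room temperature.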

Assay [14] concerns the target Cytochrome P450 3A4 (Homo sapiens) (UniProt P08684). The experiment in a line: qHTS Assay for Inhibitors and Substrates of Cytochrome P450 3A4 (AID 884). Note: potency is the fitted concentration of half-maximal effect; nearly all actives have a fitted effect of over 50% in size. The note with it: recombinant CYP3A4, Luciferin-PPXE luminescence; series mostly up to 57.1 µM. The procedure, abridged: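 20 nM human CYP3A4 with 25 uM Luciferin-PPXE (at KM) in 200 mM KPO4, preincubated 10 min with compound; NADPH regeneration started a 60 min RT reaction. Luciferin detected by luminescence, normalized to 57 uM ketoconazole as full inhibition.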

Assay [15] shares this target. The experiment in a line: qHTS Assay for Activators of Cytochrome P450 3A4 (AID 885). Note: nearly all actives have a fitted effect of over 65% in size. The note with it: recombinant CYP3A4, Luciferin-PPXE luminescence, 60 min; series mostly up to 57.1 µM. The procedure, abridged: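 Steps: enzyme/substrate mix dispensed; compound added, 10 min RT; NADPH regeneration solution added, 60 min RT; luciferin detection buffer stops reaction; 20 min later luminescence measured.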

Assay [16] concerns the target Cytochrome P450 2C19 (Homo sapiens) (UniProt P33261). The experiment in a line: qHTS Assay for Inhibitors and Substrates of Cytochrome P450 2C19 (AID 899). Note: potency is the fitted concentration of half-maximal effect; nearly all actives have a fitted effect of over 60% in size. The conditions noted are these: recombinant CYP2C19, luciferin-H EGE luminescence; series mostly up to 57.1 µM. The procedure, abridged: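 Reactions contain 5nM enzyme, 10uM Luciferin-H EGE (KM) and 50mM KPO4; compound preincubates 10 min at 37C, NADPH regeneration starts turnover for 60 min. Luminescence after detection reagent gives activity.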

Sequence of Cytochrome P450 3A4 (Homo sapiens) (P08684 whole entry, looked up): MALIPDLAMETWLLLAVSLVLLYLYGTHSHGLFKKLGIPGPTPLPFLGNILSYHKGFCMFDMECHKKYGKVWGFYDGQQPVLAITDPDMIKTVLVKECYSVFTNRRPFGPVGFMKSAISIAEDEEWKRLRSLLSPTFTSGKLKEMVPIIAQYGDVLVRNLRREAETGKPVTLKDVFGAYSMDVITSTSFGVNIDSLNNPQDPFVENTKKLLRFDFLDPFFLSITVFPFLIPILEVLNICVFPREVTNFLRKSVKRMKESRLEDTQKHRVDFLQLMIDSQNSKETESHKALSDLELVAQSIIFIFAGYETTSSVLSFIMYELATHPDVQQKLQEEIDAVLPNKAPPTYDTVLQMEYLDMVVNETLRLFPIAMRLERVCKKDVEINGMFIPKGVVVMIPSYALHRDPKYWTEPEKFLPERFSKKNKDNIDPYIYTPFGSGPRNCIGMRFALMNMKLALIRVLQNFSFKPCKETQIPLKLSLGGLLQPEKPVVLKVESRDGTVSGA
Sequence of Lysosomal acid glucosylceramidase (Homo sapiens) (P04062 whole entry, looked up): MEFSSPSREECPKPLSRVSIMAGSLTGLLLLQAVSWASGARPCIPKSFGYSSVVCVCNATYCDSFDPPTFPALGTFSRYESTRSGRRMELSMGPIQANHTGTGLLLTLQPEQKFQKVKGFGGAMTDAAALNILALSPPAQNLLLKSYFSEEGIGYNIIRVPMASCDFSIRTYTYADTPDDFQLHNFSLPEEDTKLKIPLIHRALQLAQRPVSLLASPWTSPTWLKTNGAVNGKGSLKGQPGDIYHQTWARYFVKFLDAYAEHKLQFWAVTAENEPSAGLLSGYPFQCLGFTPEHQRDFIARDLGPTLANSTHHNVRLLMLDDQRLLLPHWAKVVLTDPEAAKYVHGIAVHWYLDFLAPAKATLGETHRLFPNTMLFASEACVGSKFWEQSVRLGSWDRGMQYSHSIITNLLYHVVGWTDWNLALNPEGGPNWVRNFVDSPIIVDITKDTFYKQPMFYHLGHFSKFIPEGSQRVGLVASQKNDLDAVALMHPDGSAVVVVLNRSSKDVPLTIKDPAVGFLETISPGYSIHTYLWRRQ
Sequence of Ubiquitin carboxyl-terminal hydrolase 1 (Homo sapiens) (O94782 whole entry, looked up): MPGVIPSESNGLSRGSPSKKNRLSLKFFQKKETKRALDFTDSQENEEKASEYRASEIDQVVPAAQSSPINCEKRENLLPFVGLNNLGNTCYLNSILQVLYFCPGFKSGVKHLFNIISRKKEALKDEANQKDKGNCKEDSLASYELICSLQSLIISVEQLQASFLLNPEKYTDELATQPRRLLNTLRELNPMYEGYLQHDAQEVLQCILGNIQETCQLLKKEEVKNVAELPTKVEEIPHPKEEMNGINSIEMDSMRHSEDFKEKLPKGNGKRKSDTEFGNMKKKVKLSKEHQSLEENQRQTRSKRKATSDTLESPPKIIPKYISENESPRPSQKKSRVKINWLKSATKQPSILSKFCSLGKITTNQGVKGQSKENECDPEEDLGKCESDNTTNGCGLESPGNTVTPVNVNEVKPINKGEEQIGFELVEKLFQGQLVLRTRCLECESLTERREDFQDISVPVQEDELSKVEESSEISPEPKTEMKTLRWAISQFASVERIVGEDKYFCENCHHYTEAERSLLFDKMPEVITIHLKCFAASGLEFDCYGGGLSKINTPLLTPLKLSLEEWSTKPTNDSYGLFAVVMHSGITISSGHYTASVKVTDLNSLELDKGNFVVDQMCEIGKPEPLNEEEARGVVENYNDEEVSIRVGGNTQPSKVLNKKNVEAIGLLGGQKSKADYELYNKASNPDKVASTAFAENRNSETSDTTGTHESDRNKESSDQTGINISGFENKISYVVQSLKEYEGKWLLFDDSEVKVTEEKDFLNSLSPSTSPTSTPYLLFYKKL
Sequence of 3',5'-cyclic-AMP phosphodiesterase 4B (Homo sapiens) (Q07343 whole entry, looked up): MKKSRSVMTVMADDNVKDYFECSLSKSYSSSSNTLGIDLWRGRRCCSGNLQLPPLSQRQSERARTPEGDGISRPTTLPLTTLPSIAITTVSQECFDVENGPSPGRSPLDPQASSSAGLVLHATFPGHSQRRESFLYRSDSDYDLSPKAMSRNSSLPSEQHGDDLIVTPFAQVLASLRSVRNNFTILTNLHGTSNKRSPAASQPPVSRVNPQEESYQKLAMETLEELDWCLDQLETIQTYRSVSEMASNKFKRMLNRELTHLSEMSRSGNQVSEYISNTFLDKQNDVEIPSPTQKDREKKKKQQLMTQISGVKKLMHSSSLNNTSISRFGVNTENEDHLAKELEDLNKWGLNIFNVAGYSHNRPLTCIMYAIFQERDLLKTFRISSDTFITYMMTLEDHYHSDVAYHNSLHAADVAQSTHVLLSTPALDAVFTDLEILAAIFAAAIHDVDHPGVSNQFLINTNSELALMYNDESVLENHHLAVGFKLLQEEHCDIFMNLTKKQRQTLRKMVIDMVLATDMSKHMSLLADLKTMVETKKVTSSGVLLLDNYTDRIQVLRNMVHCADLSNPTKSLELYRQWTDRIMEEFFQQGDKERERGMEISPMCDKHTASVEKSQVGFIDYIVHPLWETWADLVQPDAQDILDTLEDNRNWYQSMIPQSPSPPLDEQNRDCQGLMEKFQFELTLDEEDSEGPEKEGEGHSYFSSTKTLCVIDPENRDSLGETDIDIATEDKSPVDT
Sequence of Cytochrome P450 1A2 (Homo sapiens) (P05177 whole entry, looked up): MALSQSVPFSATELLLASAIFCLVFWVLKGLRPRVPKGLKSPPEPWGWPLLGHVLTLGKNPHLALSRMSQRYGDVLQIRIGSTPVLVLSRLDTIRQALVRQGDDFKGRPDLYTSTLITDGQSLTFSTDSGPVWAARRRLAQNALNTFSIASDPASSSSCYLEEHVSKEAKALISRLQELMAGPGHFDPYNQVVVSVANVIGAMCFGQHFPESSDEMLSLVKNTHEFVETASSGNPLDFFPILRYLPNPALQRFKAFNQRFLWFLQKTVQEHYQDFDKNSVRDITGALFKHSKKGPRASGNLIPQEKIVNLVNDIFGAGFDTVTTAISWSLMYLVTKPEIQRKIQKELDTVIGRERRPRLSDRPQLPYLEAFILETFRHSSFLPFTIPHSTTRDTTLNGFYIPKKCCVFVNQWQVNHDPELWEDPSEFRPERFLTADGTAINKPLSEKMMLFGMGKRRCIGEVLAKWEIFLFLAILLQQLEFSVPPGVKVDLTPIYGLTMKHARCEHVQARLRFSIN
Sequence of Dual specificity protein kinase CLK4 (Homo sapiens) (Q9HAZ1 whole entry, looked up): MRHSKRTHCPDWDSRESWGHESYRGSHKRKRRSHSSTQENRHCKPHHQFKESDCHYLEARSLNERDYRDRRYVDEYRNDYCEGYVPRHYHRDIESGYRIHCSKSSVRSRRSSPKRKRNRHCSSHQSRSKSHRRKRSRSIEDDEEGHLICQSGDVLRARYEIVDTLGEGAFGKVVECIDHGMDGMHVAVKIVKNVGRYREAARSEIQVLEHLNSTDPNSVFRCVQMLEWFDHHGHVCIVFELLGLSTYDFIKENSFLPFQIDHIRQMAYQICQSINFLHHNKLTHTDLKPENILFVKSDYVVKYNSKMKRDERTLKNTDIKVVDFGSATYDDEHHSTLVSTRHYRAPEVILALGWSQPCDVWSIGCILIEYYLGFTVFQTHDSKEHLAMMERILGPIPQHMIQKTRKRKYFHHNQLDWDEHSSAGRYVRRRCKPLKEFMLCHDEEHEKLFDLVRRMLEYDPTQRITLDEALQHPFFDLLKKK
Sequence of Glucocorticoid receptor (Homo sapiens) (P04150 whole entry, looked up, the tested form may be a part): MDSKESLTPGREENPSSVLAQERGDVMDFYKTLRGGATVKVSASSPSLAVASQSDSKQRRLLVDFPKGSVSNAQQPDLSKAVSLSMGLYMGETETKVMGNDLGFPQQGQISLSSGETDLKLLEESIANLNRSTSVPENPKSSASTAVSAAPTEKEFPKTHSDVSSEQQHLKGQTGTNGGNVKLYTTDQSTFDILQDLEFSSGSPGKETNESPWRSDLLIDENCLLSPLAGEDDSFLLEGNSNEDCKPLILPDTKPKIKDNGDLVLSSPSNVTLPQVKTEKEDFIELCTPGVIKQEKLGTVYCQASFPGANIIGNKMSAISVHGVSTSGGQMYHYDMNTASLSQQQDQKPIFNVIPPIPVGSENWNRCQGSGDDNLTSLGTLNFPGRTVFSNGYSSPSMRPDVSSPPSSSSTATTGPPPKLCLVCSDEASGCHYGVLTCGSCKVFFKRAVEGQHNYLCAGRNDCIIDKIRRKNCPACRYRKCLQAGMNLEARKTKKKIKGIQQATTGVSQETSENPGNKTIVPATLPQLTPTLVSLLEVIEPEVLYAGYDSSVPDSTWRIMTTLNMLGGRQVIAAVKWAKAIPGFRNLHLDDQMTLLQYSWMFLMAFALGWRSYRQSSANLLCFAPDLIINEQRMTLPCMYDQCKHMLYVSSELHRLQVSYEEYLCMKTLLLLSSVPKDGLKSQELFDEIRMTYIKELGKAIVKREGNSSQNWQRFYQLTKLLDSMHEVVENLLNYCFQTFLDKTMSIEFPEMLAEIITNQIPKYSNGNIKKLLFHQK
Sequence of Cytochrome P450 2C19 (Homo sapiens) (P33261 whole entry, looked up): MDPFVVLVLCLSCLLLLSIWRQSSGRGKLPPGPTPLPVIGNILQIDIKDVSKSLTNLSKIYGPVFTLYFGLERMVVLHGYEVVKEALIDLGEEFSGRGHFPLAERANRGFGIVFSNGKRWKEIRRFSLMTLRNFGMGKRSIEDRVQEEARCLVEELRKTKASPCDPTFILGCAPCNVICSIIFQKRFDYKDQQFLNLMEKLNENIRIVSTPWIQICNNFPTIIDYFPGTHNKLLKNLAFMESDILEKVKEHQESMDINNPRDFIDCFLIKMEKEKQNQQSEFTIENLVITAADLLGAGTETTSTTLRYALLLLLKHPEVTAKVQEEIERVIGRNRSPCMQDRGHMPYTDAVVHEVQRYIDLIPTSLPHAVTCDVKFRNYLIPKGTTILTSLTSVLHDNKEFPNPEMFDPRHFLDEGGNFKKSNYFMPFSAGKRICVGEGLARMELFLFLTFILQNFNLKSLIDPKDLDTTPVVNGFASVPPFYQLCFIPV

For the compound `COc1ccccc1CCn1c(=O)cnc2cncnc21`, the Potency in [1] is above 11.4 µM; in assay [5], above 9.22 µM; in assay [6], above 46 µM; in [9], 17.8 µM (active); in assay [10], 25.1 µM (active). Further, the activity change, negative = inhibition in assay [2] is -0.594%; in [3], 6.39%. In addition, in assay [4], the activity, negative = inhibition was -7.13%. In addition, the Potency entry in assay [7], in assay [8] and in [11] was “inactive” throughout. The result in [12] was inactive.

With `CS(=O)(=O)Nc1cccc(-c2nc(-n3ccnc3)c3ccccc3n2)c1`, the Potency in assay [1] was above 11.4 µM; in assay [5] it was above 46 µM; in assay [6] it was above 46 µM; in assay [9] it was 15.8 µM (active); in assay [10], 20 µM (active). Further, the activity change, negative = inhibition in [2] is -3.92%; in [3], 4.67%. Further, the activity, negative = inhibition in assay [4] is -7.2%. Besides, the Potency entry in [7] and in assay [11] was “inactive” in each case. In assay [12], the result was inactive.

As to `CN(C)c1ccc(-c2cncnc2N(C)Cc2ccco2)cc1`, the Potency was above 11.4 µM in [1]; 0.631 µM (active) in assay [13]; above 46 µM in assay [6]; 0.631 µM (active) in [14]; 0.251 µM (active) in assay [16]; 15.8 µM (active) in assay [9]. Further, in assay [10], the Potency is 17.8 µM (active). For the same compound, the figures for the activity change, negative = inhibition in [2] and in [3] were -22.2% and -8.48%, respectively. Moreover, the activity, negative = inhibition in assay [4] was -5.82%. The Potency result in assay [15] and in assay [11] was “inactive” each time. Moreover, the result in assay [12] was inactive.

As for `COc1cccc(Cn2c(=O)c(-c3cccs3)nc3cnc(N4CCOCC4)nc32)c1`, the Potency is above 11.4 µM in assay [1], above 9.22 µM in assay [5] and above 46 µM in [6]. The results for the activity change, negative = inhibition in assay [2] and in assay [3] were 21.6% and 5.78%, respectively. The Potency result in [8], in [9], in assay [10] and in assay [11] was “inactive” in each case. In addition, the outcome in assay [12] was inactive.

In the case of `CN(C)c1ccc(-c2ccc3ncnc(NC4CC4)c3c2)cc1`, the Potency in assay [1] was above 11.4 µM; in assay [13], 0.2 µM (active); in [5] it was above 46 µM; in assay [6], above 46 µM; in assay [14] it was 3.16 µM (active); in assay [9] it was 3.55 µM (active). Moreover, the Potency in [10] is 7.94 µM (active). Also, the activity change, negative = inhibition in assay [3] was -2.46%. Further, the activity, negative = inhibition in [4] was -20.9%. Moreover, the Potency result in assay [7], in [8], in [15] and in assay [11] was “inactive” throughout. For the same compound, the result in [12] was inactive.

With `c1cncc(CNc2ncncc2-c2ccoc2)c1`, the Potency in assay [1] was above 11.4 µM; in assay [5] it was above 46 µM; in assay [6], above 46 µM. Besides, the activity change, negative = inhibition is 2.19% in [2] and 7.14% in [3]. Also, the Potency result in [7], in assay [8], in assay [9], in assay [10] and in assay [11] was “inactive” in each case. Further, in assay [12], the outcome was inactive.

For the compound `Cc1noc(C)c1-c1nccc(NCc2cccs2)n1`, the Potency in assay [1] was above 11.4 µM; in assay [13], 0.501 µM (active); in assay [5], above 46 µM; in [6] it was above 46 µM; in [9], 22.4 µM (active); in assay [10] it was 35.5 µM (active). For the same compound, the activity change, negative = inhibition in assay [2] is 3.65%; in [3], -16.6%. The activity, negative = inhibition in assay [4] is 2.65%. Moreover, the Potency entry in [7] and in assay [15] was “inactive” in each case. The outcome in assay [12] was inactive.
